{
  "source": "PubChem BioAssay (NCI)",
  "note": "The panel holds about 83,000 compounds, 20% with a hit somewhere; the sample as a whole holds those more often.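 Method: cells in 96-well plates; compound added at one concentration; 48 h incubation; percent growth measured; values under 10 scored active.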 Calls of active or inactive are those of the source.",
  "data": [
    {"test_system": "MDA-MB-468 breast", "test": "NCI-60 one-dose screen, 48 h (100 = growth as untreated, 0 = no growth, -100 = all killed)", "details": "10 µM unless noted", "values": [
      {"smiles": "CCN(Cc1ccccc1)C1CCN(Cc2cc(Br)ccc2O)CC1", "growth": "25.5% (inactive)"},
      {"smiles": "CC(=O)[C@H]1CC[C@]2(C)[C@@H]1CC[C@@H]1[C@@]3(C)CC(CCC#N)(CCC#N)C(=O)C(C)(C)[C@@H]3CC[C@]12C", "growth": "99.7% (inactive)"},
      {"smiles": "CCOC(=O)c1cn2c3c(cc(C)cc3c1=O)C(=O)/C(=C/c1ccccc1)C2", "growth": "84.6% (inactive)"},
      {"smiles": "COc1cc(-c2nn(-c3cccc(NC(=O)CCN4CCN(Cc5ccccc5)CC4)c3)cc2-c2ccncc2)ccc1Cl", "growth": "1.17% (active)"},
      {"smiles": "CC1(C)OC2=C(CC1Br)C(=O)C(=O)c1ccccc12", "note": "(stereo not drawn)", "growth": "-87.1% (active)"},
      {"smiles": "CC(=O)CCC(=O)OCc1cc(=O)c(O)co1", "growth": "101% (inactive)"},
      {"smiles": "Cc1cc(C)c(S(=O)O)c(C)c1", "growth": "106% (inactive)"},
      {"smiles": "C[C@H](C(=O)N[C@@H](Cc1ccc(-c2ccccc2)cc1)C(=O)NC1CC(C)(C)NC(C)(C)C1)c1ccc(-c2ccccc2)c(F)c1", "growth": "-65.9% (active)"},
      {"smiles": "CN(C=O)c1ccccc1", "growth": "87.3% (inactive)"},
      {"smiles": "COc1ccc(-c2cc(-c3cccnc3)nc3sc4c(=O)n(-c5ccc(C)cc5)nnc4c23)cc1OC", "growth": "88% (inactive)"},
      {"smiles": "COC(=O)[C@]12CC[C@@H](C)[C@H](C)[C@@H]1C1=CC[C@@H]3[C@@]4(C)C[C@@H](OC(C)=O)[C@H](OC(C)=O)[C@@](C)(COC(C)=O)[C@@H]4[C@H](O)C[C@@]3(C)[C@]1(C)CC2", "growth": "-6.62% (active)"},
      {"smiles": "Nc1cc(-c2ccc(Cl)cc2)nn1-c1nc(-c2ccc(Br)cc2)cs1", "growth": "99.4% (inactive)"},
      {"smiles": "CCOC(=O)c1cc2c(n1Cc1cccc(OC)c1)-c1oncc1CCC2", "growth": "11.9% (inactive)"}
    ]}
  ]
}
